Consider one sequence from PMC7862700, “An all-to-all approach to the identification of sequence-specific readers for epigenetic DNA modifications on cytosine”.

Holding throughout (assay): DAPPL (digital affinity profiling via proximity ligation, sequencing); 10 mM Tris-HCl pH 7.5, 50 mM NaCl, 1 mM DTT, 4% glycerol, room temperature, 30 min; GST-TFs on glutathione beads, 16-mer random dsDNA library, 0.1% formaldehyde crosslink after washing; high values mean tight binding
The target of one assay is T1, FLI1 (Homo sapiens, UniProt Q01543 1-452).
T1 sequence: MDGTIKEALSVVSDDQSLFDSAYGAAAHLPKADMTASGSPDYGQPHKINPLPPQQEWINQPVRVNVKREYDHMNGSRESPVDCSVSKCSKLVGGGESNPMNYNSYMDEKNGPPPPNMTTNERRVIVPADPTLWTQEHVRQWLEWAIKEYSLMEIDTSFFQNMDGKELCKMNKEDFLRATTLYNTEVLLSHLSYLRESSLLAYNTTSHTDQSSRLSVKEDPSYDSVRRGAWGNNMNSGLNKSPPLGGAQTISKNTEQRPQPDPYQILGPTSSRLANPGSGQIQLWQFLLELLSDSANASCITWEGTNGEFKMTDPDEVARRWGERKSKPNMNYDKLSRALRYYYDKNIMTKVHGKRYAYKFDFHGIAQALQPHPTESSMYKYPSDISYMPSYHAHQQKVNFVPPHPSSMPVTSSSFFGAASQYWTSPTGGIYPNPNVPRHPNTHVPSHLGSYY
Conditions: protein: recombinant; tags: N-terminal GST; dsDNA, one strand shown. A digest of the protocol:
(§1)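 Beads coated with glutathione captured GST-fused human transcription factors that had been expressed in yeast, and the factors were then given DNA barcodes and pooled with a tag-only sample. The pools were incubated with 200 nmole of a random double-stranded 16-mer DNA library in Tris/NaCl/DTT/glycerol buffer for 30 min at room temperature, washed, crosslinked with 0.1% formaldehyde and proximity-ligated with BsaI/T4 ligase at 37 °C for 1 h. PCR amplification and Illumina NextSeq500 sequencing came last. Binding signal is each hexamer's read frequency for a factor divided by its frequency for the tag-only sample.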

Another assay concerns the target T2, ELK1 (Homo sapiens, UniProt P19419 1-428).
T2 sequence: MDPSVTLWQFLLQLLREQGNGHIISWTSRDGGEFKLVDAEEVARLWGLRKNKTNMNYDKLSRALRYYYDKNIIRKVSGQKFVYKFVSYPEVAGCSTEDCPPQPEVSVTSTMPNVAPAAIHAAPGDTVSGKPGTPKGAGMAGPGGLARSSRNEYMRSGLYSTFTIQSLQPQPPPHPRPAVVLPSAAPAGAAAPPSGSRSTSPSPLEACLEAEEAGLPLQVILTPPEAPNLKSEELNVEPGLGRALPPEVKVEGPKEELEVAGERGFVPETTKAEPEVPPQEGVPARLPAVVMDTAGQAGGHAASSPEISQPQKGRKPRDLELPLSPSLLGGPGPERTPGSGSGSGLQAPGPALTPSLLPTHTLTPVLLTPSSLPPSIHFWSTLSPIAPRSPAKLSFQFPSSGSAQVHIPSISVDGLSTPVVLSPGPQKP
Particulars: protein: recombinant; tags: N-terminal GST; dsDNA, one strand shown. A digest of the protocol: as §1

Another assay has as its target T3, GABPA (Homo sapiens, UniProt Q06546 1-454).
T3 sequence: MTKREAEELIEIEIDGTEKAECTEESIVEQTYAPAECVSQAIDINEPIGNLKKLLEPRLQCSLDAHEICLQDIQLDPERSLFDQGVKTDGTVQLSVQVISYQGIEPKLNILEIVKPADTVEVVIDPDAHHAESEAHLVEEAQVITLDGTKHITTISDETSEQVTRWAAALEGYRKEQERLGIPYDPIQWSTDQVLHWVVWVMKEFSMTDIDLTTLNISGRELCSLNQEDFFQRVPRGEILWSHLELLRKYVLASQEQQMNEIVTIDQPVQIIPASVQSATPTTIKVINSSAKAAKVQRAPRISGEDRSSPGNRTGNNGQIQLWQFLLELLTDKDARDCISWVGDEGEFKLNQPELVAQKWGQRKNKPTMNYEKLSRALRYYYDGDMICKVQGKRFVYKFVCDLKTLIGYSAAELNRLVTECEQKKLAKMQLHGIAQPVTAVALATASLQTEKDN
Particulars: protein: recombinant; tags: N-terminal GST; dsDNA, one strand shown. A digest of the protocol: as §1

The target in another assay is T4, ERG (Homo sapiens, UniProt P11308 1-479).
T4 sequence: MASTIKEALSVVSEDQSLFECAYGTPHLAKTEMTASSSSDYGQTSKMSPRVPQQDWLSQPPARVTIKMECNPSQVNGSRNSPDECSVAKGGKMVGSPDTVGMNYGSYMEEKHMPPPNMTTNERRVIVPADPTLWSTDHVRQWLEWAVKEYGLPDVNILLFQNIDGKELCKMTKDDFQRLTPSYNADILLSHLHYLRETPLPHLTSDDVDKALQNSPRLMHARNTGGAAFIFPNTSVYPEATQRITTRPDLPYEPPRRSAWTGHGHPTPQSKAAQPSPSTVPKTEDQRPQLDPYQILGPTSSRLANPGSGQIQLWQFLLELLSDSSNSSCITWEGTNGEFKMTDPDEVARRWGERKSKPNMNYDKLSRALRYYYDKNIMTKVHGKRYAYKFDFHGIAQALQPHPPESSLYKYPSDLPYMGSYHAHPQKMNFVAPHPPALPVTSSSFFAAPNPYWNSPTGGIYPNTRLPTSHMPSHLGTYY
Conditions: protein: recombinant; tags: N-terminal GST; dsDNA, one strand shown. A digest of the protocol: as §1

The next assay addresses ELF1 (Homo sapiens, UniProt P32519 1-619). Conditions: protein: recombinant; tags: N-terminal GST; dsDNA, one strand shown. A digest of the protocol:
as §1

The target of a further assay is T5, EHF (Homo sapiens, UniProt Q9NZC4 1-300).
T5 sequence: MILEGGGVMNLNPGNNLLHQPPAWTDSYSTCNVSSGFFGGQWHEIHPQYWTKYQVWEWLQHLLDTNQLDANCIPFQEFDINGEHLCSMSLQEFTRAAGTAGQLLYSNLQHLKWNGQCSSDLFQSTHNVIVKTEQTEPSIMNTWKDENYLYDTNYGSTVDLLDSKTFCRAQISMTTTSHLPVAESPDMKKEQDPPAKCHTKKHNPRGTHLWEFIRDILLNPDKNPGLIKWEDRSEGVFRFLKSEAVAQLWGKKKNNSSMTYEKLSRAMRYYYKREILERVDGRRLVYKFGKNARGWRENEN
Conditions: protein: recombinant; tags: N-terminal GST; dsDNA, one strand shown. A digest of the protocol: as §1

For a further assay, the target named is SPI1 (Homo sapiens, UniProt P17947 1-270). Particulars: protein: recombinant; tags: N-terminal GST; dsDNA, one strand shown. A digest of the protocol:
as §1

A further assay has as its target SPIB (Homo sapiens, UniProt Q01892 1-262). Conditions: protein: recombinant; tags: N-terminal GST; dsDNA, one strand shown. The gist of the method:
as §1

For a further assay, the target named is T6, ELK3 (Homo sapiens, UniProt P41970 1-407).
T6 sequence: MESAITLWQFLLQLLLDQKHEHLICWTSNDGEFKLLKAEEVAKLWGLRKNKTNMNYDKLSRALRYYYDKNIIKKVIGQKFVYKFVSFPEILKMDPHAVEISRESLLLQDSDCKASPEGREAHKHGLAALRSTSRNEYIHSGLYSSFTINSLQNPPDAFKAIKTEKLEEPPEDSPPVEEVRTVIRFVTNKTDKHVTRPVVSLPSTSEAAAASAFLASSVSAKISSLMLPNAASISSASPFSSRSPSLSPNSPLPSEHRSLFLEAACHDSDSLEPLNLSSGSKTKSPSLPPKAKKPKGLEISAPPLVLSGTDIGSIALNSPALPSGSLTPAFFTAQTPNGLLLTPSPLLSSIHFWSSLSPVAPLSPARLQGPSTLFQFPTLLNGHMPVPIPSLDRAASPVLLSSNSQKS
Particulars: protein: recombinant; tags: N-terminal GST; dsDNA, one strand shown. The gist of the method:
as §1

In another assay the target is T7, FEV (Homo sapiens, UniProt Q99581 1-238).
T7 sequence: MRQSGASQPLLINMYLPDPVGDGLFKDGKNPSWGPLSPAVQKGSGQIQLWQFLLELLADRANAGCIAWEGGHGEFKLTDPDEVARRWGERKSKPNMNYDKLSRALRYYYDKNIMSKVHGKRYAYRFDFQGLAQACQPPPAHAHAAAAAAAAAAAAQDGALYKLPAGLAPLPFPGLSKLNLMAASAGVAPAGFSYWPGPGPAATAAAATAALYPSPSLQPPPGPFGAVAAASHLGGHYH
Particulars: protein: recombinant; tags: N-terminal GST; dsDNA, one strand shown. A digest of the protocol: as §1

The next assay addresses ETV5 (Homo sapiens, UniProt P41161 1-510). Conditions: protein: recombinant; tags: N-terminal GST; dsDNA, one strand shown. A digest of the protocol: as §1
A further assay has as its target HSF1 (Homo sapiens, UniProt Q00613 1-529). Conditions: protein: recombinant; tags: N-terminal GST; chain copies: 3; dsDNA, one strand shown. A digest of the protocol:
as §1

The next assay concerns the target T8, SPIC (Homo sapiens, UniProt Q8N5J4 1-248).
T8 sequence: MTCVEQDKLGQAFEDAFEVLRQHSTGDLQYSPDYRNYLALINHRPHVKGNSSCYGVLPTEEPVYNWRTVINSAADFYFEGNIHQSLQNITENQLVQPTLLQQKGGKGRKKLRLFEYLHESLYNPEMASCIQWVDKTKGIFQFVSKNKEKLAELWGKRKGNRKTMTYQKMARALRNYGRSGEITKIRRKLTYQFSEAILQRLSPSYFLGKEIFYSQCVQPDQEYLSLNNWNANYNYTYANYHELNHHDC
Conditions: protein: recombinant; tags: N-terminal GST; dsDNA, one strand shown. The gist of the method: as §1

The next assay deals with ELF4 (Homo sapiens, UniProt Q99607 1-663). Conditions: protein: recombinant; tags: N-terminal GST; dsDNA, one strand shown. The gist of the method: as §1
Another assay addresses T9, ELK4 (Homo sapiens, UniProt P28324-2 1-405).
T9 sequence: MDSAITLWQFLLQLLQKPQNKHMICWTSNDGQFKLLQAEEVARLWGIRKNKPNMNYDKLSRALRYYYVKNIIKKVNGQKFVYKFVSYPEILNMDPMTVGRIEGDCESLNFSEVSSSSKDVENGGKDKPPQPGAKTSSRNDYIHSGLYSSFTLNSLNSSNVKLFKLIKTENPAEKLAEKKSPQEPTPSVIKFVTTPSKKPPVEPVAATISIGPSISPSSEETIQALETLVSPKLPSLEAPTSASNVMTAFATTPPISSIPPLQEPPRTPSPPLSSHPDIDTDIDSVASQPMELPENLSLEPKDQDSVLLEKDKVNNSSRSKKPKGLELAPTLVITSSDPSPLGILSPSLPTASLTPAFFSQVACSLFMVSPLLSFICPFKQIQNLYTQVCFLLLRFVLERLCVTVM
Particulars: protein: recombinant; tags: N-terminal GST; dsDNA, one strand shown. A digest of the protocol:
as §1

For the next assay, the target named is T10, ETV2 (Homo sapiens, UniProt O00321 1-342).
T10 sequence: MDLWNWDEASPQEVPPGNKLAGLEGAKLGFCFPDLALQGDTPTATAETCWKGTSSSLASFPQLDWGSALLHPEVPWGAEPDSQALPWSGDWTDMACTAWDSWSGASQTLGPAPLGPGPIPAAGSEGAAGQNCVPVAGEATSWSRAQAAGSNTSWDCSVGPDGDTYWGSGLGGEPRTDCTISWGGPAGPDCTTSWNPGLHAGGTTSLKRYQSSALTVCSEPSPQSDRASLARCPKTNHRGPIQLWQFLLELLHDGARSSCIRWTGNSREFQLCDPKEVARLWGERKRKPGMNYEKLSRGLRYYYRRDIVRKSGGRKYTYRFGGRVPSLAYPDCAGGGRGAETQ
Particulars: protein: recombinant; tags: N-terminal GST; dsDNA, one strand shown. The gist of the method: as §1

In another assay the target is T11, ELF3 (Homo sapiens, UniProt P78545 1-371).
T11 sequence: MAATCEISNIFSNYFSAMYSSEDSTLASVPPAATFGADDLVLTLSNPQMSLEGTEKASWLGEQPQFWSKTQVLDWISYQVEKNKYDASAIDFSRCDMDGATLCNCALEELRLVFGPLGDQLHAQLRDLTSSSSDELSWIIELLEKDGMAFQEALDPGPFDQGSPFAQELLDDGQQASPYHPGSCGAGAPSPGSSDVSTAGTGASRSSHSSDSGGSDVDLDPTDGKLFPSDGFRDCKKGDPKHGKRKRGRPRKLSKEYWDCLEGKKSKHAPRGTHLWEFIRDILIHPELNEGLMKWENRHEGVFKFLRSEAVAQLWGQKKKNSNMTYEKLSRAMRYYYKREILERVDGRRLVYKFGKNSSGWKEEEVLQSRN
Conditions: protein: recombinant; tags: N-terminal GST; dsDNA, one strand shown. The gist of the method: as §1

The next assay has as its target CRX (Homo sapiens, UniProt O43186 1-299). Particulars: protein: recombinant; tags: N-terminal GST; dsDNA, one strand shown. The gist of the method: as §1
The target in another assay is ETV1 (Homo sapiens, UniProt P50549 1-477). Conditions: protein: recombinant; tags: N-terminal GST; dsDNA, one strand shown. The gist of the method: as §1
Chain of ETV1 (P50549 whole entry): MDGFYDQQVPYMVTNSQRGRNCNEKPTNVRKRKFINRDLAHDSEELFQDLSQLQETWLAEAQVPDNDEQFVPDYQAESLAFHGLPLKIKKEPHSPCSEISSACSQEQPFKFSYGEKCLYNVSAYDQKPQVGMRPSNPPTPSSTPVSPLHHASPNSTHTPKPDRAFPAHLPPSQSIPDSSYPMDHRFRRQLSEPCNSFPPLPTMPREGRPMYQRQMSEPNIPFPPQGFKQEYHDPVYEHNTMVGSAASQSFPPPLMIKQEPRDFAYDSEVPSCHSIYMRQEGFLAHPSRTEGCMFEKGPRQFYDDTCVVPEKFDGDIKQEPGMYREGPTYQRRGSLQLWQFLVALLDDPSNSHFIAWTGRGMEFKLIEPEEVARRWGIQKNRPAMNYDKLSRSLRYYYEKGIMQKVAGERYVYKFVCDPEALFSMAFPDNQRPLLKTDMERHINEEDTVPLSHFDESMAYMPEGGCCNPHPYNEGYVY

Chain of ELF1 (P32519 whole entry): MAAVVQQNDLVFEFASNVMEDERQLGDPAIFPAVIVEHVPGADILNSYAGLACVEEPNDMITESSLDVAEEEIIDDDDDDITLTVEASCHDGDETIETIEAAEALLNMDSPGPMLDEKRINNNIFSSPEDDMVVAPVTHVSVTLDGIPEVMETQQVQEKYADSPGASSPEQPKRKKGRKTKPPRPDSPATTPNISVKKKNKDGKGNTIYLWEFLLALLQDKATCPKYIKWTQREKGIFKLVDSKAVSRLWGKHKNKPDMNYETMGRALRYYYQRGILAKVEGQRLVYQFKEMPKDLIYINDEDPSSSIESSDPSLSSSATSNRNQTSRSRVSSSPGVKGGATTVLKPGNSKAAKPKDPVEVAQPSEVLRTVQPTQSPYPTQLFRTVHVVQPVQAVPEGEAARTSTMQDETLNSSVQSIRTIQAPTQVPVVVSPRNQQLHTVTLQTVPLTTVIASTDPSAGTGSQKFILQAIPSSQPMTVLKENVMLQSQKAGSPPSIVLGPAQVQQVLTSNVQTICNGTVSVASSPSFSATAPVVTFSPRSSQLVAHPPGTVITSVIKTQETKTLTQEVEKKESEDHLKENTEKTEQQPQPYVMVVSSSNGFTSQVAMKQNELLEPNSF
Chain of HSF1 (Q00613 whole entry): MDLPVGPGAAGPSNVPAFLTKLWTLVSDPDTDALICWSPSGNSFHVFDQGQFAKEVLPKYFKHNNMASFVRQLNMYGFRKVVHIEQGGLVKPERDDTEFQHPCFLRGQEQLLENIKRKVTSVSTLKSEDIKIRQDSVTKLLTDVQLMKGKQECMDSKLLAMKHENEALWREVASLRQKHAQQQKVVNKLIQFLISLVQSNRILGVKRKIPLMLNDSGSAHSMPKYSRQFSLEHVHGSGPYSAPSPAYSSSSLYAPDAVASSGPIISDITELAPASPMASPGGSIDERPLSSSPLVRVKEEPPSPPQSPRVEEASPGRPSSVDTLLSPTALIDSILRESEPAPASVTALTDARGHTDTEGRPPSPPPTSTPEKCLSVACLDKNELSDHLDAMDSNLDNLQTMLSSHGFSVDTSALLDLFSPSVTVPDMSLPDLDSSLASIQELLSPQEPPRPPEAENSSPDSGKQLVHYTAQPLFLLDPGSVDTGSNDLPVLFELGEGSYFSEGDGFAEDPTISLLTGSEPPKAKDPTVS
Chain of SPIB (Q01892 whole entry): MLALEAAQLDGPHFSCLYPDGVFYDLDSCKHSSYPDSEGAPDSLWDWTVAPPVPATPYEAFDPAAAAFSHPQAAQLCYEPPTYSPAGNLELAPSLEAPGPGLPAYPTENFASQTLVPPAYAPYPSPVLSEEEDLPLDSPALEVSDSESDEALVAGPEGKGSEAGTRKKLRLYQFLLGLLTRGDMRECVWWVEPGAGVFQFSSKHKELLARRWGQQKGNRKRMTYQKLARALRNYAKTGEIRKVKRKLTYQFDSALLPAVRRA
Chain of ETV5 (P41161 whole entry): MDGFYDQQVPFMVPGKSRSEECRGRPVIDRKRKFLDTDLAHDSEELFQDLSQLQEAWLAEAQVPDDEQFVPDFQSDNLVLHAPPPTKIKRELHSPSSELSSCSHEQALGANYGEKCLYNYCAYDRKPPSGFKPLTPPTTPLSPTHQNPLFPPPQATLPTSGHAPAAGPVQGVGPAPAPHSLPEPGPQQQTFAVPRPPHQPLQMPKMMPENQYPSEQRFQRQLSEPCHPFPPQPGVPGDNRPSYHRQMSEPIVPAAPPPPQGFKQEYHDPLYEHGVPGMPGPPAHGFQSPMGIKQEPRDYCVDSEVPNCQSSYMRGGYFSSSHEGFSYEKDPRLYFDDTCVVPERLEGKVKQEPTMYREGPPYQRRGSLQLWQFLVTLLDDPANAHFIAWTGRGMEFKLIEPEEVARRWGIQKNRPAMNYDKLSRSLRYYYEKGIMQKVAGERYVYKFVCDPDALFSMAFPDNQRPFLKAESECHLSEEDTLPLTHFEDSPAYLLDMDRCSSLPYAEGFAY
Chain of CRX (O43186 whole entry): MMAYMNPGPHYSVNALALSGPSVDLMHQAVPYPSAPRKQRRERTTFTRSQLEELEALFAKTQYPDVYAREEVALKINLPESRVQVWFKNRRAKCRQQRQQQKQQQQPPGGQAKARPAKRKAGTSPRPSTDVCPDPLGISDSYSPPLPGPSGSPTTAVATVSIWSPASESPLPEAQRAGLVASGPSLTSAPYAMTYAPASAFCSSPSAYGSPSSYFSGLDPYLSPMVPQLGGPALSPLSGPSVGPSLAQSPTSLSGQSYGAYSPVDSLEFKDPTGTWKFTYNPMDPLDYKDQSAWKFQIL
Chain of ELF4 (Q99607 whole entry): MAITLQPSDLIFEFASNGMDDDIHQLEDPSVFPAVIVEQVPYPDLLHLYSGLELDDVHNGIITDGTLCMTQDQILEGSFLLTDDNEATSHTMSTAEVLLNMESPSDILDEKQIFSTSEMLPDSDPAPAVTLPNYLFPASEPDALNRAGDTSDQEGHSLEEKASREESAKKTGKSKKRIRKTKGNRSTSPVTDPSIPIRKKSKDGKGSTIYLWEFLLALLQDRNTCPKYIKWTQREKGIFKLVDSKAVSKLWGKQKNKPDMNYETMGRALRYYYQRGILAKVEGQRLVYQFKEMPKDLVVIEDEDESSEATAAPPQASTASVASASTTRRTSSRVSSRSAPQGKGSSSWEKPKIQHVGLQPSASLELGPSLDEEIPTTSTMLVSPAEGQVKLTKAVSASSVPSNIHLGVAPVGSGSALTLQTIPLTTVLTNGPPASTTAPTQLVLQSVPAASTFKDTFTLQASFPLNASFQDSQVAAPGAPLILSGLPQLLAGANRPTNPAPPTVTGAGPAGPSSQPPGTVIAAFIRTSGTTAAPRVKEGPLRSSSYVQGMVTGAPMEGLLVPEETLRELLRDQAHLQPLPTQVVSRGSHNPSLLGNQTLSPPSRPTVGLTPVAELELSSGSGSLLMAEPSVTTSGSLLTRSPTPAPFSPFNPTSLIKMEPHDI

For the sequence GTTCGA, the binding signal is 1.13 fold enrichment (6-mer frequency, TF over GST control) with FLI1; 1.12 fold enrichment (6-mer frequency, TF over GST control) in the assay with ELK1; 1.17 fold enrichment (6-mer frequency, TF over GST control) with GABPA; 1.07 fold enrichment (6-mer frequency, TF over GST control) with ERG; 1.08 fold enrichment (6-mer frequency, TF over GST control) in the assay with ELF1; 1.14 fold enrichment (6-mer frequency, TF over GST control) with EHF. The binding signal in the assay with SPI1 is 1.04 fold enrichment (6-mer frequency, TF over GST control); in the assay with SPIB it was 1.05 fold enrichment (6-mer frequency, TF over GST control); with ELK3 it was 1.15 fold enrichment (6-mer frequency, TF over GST control); in the assay with FEV it was 1.02 fold enrichment (6-mer frequency, TF over GST control); with ETV5 it was 1.07 fold enrichment (6-mer frequency, TF over GST control); in the assay with HSF1, 1.9 fold enrichment (6-mer frequency, TF over GST control). Further, the binding signal is 1.15 fold enrichment (6-mer frequency, TF over GST control) with SPIC; 1.12 fold enrichment (6-mer frequency, TF over GST control) with ELF4; 1.07 fold enrichment (6-mer frequency, TF over GST control) with ELK4; 1 fold enrichment (6-mer frequency, TF over GST control) in the assay with ETV2; 1.13 fold enrichment (6-mer frequency, TF over GST control) with ELF3; 1.11 fold enrichment (6-mer frequency, TF over GST control) with CRX. The binding signal with ETV1 was 1.08 fold enrichment (6-mer frequency, TF over GST control).
